Measurements from PubChem BioAssay AID1159580 (chemical genetic matrix, 2015).
Values joined by “and” are separate entries in the source; they are usually repeats but may differ in a detail not shown here. Equal values may be shown once. Screen size: about 5,500 compounds; about 2,000 (36%) were called active. About 18% were inconclusive and are not listed. No stated cut-off is given here; in the data, active means normalized growth mostly below about 0.91 (no sharp cut-off); inconclusive means no clear call, values can overlap the other calls; inactive means mostly above about 0.92. The list shows a part of the results.

Assay: chemical genetic growth profiling, strain panel (AID 1159580);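 further: tested at 20 µM; growth read once vehicle control cultures reached saturation at 30 °C; 1 = growth at the plate median or of vehicle wells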
Conditions: S. cerevisiae deletion strains, growth OD

Measured: normalized growth

CCCC(C(=O)OCCN(CC)CC)(c1ccccc1)c1ccccc1
active: locus YDR137W, strain rgp1, stronger effect = lower value 1.18 [resistant]
inactive: locus YAL013W, strain DEP1, stronger effect = lower value 0.991 | locus YAL021C, strain ccr4, stronger effect = lower value 0.981 | locus YAL026C, strain drs2, stronger effect = lower value 1.01 | locus YAL030W, strain snc1, stronger effect = lower value 0.985 | locus YAL040C, strain CLN3, stronger effect = lower value 1.03 | locus YBR009C, strain hhf1, stronger effect = lower value 1 | locus YBR021W, strain FUR4, stronger effect = lower value 0.92 | locus YBR023C, strain chs3, stronger effect = lower value 1 | locus YBR171W, strain sec66, stronger effect = lower value 0.998 | locus YBR229C, strain ROT2, stronger effect = lower value 1.01 | locus YBR231C, strain swc5, stronger effect = lower value 0.992 | locus YBR279W, strain paf1, stronger effect = lower value 0.995 | locus YCL011C, strain gbp2, stronger effect = lower value 1.01 | locus YCL016C, strain dcc1, stronger effect = lower value 0.995 | locus YCL029C, strain bik1, stronger effect = lower value 1 | locus YCL061C, strain MRC1 (second series), stronger effect = lower value 0.993 | locus YCL069W, strain vba3, stronger effect = lower value 1.01 | locus YCR088W, strain abp1, stronger effect = lower value 1 | locus YDL005C, strain med2, stronger effect = lower value 1 | locus YDL035C, strain GPR1, stronger effect = lower value 0.99 | locus YDL040C, strain nat1, stronger effect = lower value 1.01 | locus YDL074C, strain BRE1, stronger effect = lower value 0.997 | locus YDL101C, strain DUN1, stronger effect = lower value 1 | locus YDL134C, strain PPH21, stronger effect = lower value 0.979 | locus YDL185W, strain tfp1, stronger effect = lower value 0.994 | locus YDL192W, strain arf1, stronger effect = lower value 0.994 | locus YDR001C, strain nth1, stronger effect = lower value 1.01 | locus YDR069C, strain doa4, stronger effect = lower value 0.99 | locus YDR101C, strain arx1, stronger effect = lower value 0.986 | locus YDR150W, strain NUM1, stronger effect = lower value 1 | locus YDR159W, strain sac3, stronger effect = lower value 1 | locus YDR162C, strain NBP2, stronger effect = lower value 0.997 | locus YDR195W, strain ref2 0.909 | locus YDR297W, strain sur2, stronger effect = lower value 1 | locus YDR318W, strain mcm21, stronger effect = lower value 0.993 | locus YDR334W, strain swr1, stronger effect = lower value 1.03 | locus YDR335W, strain msn5, stronger effect = lower value 1 | locus YDR363W, strain ESC2, stronger effect = lower value 1 | locus YDR388W, stronger effect = lower value 0.982 | locus YDR392W, strain spt3, stronger effect = lower value 0.962 | locus YDR502C, strain sam2, stronger effect = lower value 0.995 | locus YEL003W, strain gim4, stronger effect = lower value 0.999 | locus YEL037C, strain rad23, stronger effect = lower value 1 | locus YEL061C, strain CIN8 (second series), stronger effect = lower value 1.01 | locus YEL061C, strain CIN8, stronger effect = lower value 1 | locus YER002W, strain NOP16, stronger effect = lower value 1.02 | locus YER015W, strain faa2, stronger effect = lower value 1.01 | locus YER016W, strain bim1, stronger effect = lower value 0.987 | locus YER110C, stronger effect = lower value 0.999 | locus YER111C, strain swi4, stronger effect = lower value 1 | locus YER155C, strain BEM2 (second series), stronger effect = lower value 0.946 | locus YER155C, strain BEM2, stronger effect = lower value 1.01 | locus YER167W, strain BCK2, stronger effect = lower value 0.994 | locus YFR010W, strain ubp6, stronger effect = lower value 0.994 | locus YGL078C, strain dbp3, stronger effect = lower value 1.01 | locus YGL086W, strain mad1, stronger effect = lower value 0.988 | locus YGL167C, strain pmr1, stronger effect = lower value 0.999 | locus YGL173C, strain kem1, stronger effect = lower value 0.99 | locus YGL227W, strain vid30, stronger effect = lower value 1.01 | locus YGL240W, strain doc1, stronger effect = lower value 0.99 | locus YGL248W, strain PDE1, stronger effect = lower value 1.02 | locus YGL253W, strain hxk2, stronger effect = lower value 1.01 | locus YGR078C, strain PAC10, stronger effect = lower value 0.992 | locus YGR135W, strain pre9, stronger effect = lower value 0.958 | locus YGR229C, strain SMI1, stronger effect = lower value 0.976 | locus YGR252W, strain gcn5, stronger effect = lower value 0.877 | locus YHR013C, strain ard1, stronger effect = lower value 0.975 | locus YHR027C, strain rpn1, stronger effect = lower value 1 | locus YHR030C, strain SLT2, stronger effect = lower value 1 and 0.999 | locus YHR079C, strain IRE1 (second series), stronger effect = lower value 1.01 | locus YHR079C, strain IRE1, stronger effect = lower value 0.987 | locus YHR094C, strain hxt1, stronger effect = lower value 0.987 | locus YHR129C, strain ARP1, stronger effect = lower value 1.01 | locus YHR142W, strain chs7, stronger effect = lower value 1 | locus YHR200W, strain rpn10, stronger effect = lower value 0.993 | locus YIL066C, strain RNR3, stronger effect = lower value 0.987 | locus YIL073C, strain SPO22, stronger effect = lower value 1.01 | locus YIL125W, strain kgd1, stronger effect = lower value 0.996 | locus YIR030C, strain dcg1, stronger effect = lower value 0.989 | locus YJL092W, strain hpr5, stronger effect = lower value 1 | locus YJL095W, strain BCK1 (second series), stronger effect = lower value 0.994 | locus YJL095W, strain BCK1, stronger effect = lower value 0.996 and 0.988 | locus YJL115W, strain asf1, stronger effect = lower value 0.979 | locus YJL129C, strain trk1, stronger effect = lower value 1.01 | locus YJL134W, strain LCB3, stronger effect = lower value 1.01 | locus YJL154C, strain vps35, stronger effect = lower value 1.01 | locus YJL164C, strain tpk1, stronger effect = lower value 1 | locus YJL166W, strain qcr8, stronger effect = lower value 0.997 | locus YJL168C, strain set2, stronger effect = lower value 0.992 | locus YJL187C, strain SWE1 (second series), stronger effect = lower value 1.01 | locus YJL187C, strain SWE1, stronger effect = lower value 0.993 | locus YJR043C, strain POL32, stronger effect = lower value 1 | locus YJR066W, strain TOR1, stronger effect = lower value 0.954
